# Reference: PubChem BioAssay AID1159580 (chemical genetic matrix, 2015)
# The whole screen tested about 5,500 compounds, of which about 2,000 (36%) were called active. Not shown: some 18% with an inconclusive outcome. This is one part of the list. A number with no mark means an inactive call. Rule as the data show it: active = normalized growth mostly below about 0.91 (no sharp cut-off); inconclusive = no clear call, values can overlap the other calls; inactive = mostly above about 0.92.
# Test: chemical genetic growth profiling, strain panel (AID 1159580);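 also: tested at 20 µM; growth read once vehicle control cultures reached saturation at 30 °C; 1 = growth at the plate median or of vehicle wells; lower values mean less growth of the strain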
# Settings: growth OD
# [1] = S. cerevisiae deletion strains, locus YAL013W, strain DEP1, hits give low values
# [2] = S. cerevisiae deletion strains, locus YBR229C, strain ROT2, hits give low values
# [3] = S. cerevisiae deletion strains, locus YDL101C, strain DUN1, hits give low values
# [4] = S. cerevisiae deletion strains, locus YDR150W, strain NUM1, hits give low values
# [5] = S. cerevisiae deletion strains, locus YEL061C, strain CIN8, hits give low values
# [6] = S. cerevisiae deletion strains, locus YGR078C, strain PAC10, hits give low values
# [7] = S. cerevisiae deletion strains, locus YHR030C, strain SLT2, hits give low values
# [8] = S. cerevisiae deletion strains, locus YJR043C, strain POL32, hits give low values
# [9] = S. cerevisiae deletion strains, locus YJR075W, strain HOC1, hits give low values
# [10] = S. cerevisiae deletion strains, locus YKL190W, strain CNB1, hits give low values
# [11] = S. cerevisiae deletion strains, locus YLR039C, strain RIC1, hits give low values
# [12] = S. cerevisiae deletion strains, locus YLR262C, strain YPT6, hits give low values
# [13] = S. cerevisiae deletion strains, locus YMR263W, strain SAP30, hits give low values
# [14] = S. cerevisiae deletion strains, locus YNL128W, strain TEP1, hits give low values
# [15] = S. cerevisiae deletion strains, locus YNL153C, strain GIM3, hits give low values
# [16] = S. cerevisiae deletion strains, locus YNL322C, strain KRE1, hits give low values
# [17] = S. cerevisiae deletion strains, locus YOL006C, strain TOP1, hits give low values
# [18] = S. cerevisiae deletion strains, locus YPL055C, strain LGE1, hits give low values
# [19] = S. cerevisiae deletion strains, locus YPL241C, strain CIN2, hits give low values
# [20] = S. cerevisiae strains, strain wild type, hits give low values
smiles,measurement,setting,value
CCOC(=O)C1=C(O)C(=O)N(Cc2ccccc2)C1,normalized growth,[1],1.02
same,normalized growth,"S. cerevisiae deletion strains, locus YBR021W, strain FUR4, hits give low values",1.02
same,normalized growth,[2],1
same,normalized growth,"S. cerevisiae deletion strains, locus YCL029C, strain bik1, hits give low values",1.01
same,normalized growth,"S. cerevisiae deletion strains, locus YDL035C, strain GPR1, hits give low values",1.01
same,normalized growth,"S. cerevisiae deletion strains, locus YDL074C, strain BRE1, hits give low values",1
same,normalized growth,[3],1.01
same,normalized growth,"S. cerevisiae deletion strains, locus YDL134C, strain PPH21, hits give low values",1
same,normalized growth,"S. cerevisiae deletion strains, locus YDL185W, strain tfp1, hits give low values",1.02
same,normalized growth,"S. cerevisiae deletion strains, locus YDL192W, strain arf1, hits give low values",1.01
same,normalized growth,"S. cerevisiae deletion strains, locus YDR101C, strain arx1, hits give low values",1
same,normalized growth,[4],1.01
same,normalized growth,"S. cerevisiae deletion strains, locus YDR162C, strain NBP2, hits give low values",0.995
same,normalized growth,"S. cerevisiae deletion strains, locus YDR318W, strain mcm21, hits give low values",1.02
same,normalized growth,"S. cerevisiae deletion strains, locus YDR388W, hits give low values",1
same,normalized growth,"S. cerevisiae deletion strains, locus YDR502C, strain sam2, hits give low values",0.994
same,normalized growth,[5],1.01
same,normalized growth,"S. cerevisiae deletion strains, locus YER110C, hits give low values",1.02
same,normalized growth,"S. cerevisiae deletion strains, locus YER155C, strain BEM2, hits give low values",1
same,normalized growth,"S. cerevisiae deletion strains, locus YER167W, strain BCK2, hits give low values",1.03
same,normalized growth,"S. cerevisiae deletion strains, locus YGL078C, strain dbp3, hits give low values",1
same,normalized growth,"S. cerevisiae deletion strains, locus YGL086W, strain mad1, hits give low values",1.02
same,normalized growth,"S. cerevisiae deletion strains, locus YGL248W, strain PDE1, hits give low values",1.01
same,normalized growth,[6],1.01
same,normalized growth,"S. cerevisiae deletion strains, locus YGR135W, strain pre9, hits give low values",0.987
same,normalized growth,"S. cerevisiae deletion strains, locus YGR229C, strain SMI1, hits give low values",1
same,normalized growth,"S. cerevisiae deletion strains, locus YGR252W, strain gcn5, hits give low values",1.02
same,normalized growth,[7],1.01
same,normalized growth,"S. cerevisiae deletion strains, locus YHR079C, strain IRE1 (second series), hits give low values",1.02
same,normalized growth,"S. cerevisiae deletion strains, locus YHR094C, strain hxt1, hits give low values",1.01
same,normalized growth,"S. cerevisiae deletion strains, locus YHR129C, strain ARP1, hits give low values",1.02
same,normalized growth,"S. cerevisiae deletion strains, locus YHR200W, strain rpn10, hits give low values",1.01
same,normalized growth,"S. cerevisiae deletion strains, locus YIL066C, strain RNR3, hits give low values",1
same,normalized growth,"S. cerevisiae deletion strains, locus YIL073C, strain SPO22, hits give low values",1.1
same,normalized growth,"S. cerevisiae deletion strains, locus YIL125W, strain kgd1, hits give low values",1
same,normalized growth,"S. cerevisiae deletion strains, locus YIR030C, strain dcg1, hits give low values",1.01
same,normalized growth,"S. cerevisiae deletion strains, locus YJL095W, strain BCK1, hits give low values",1.01
same,normalized growth,"S. cerevisiae deletion strains, locus YJL134W, strain LCB3, hits give low values",1.01
same,normalized growth,"S. cerevisiae deletion strains, locus YJL168C, strain set2, hits give low values",1.01
same,normalized growth,"S. cerevisiae deletion strains, locus YJL187C, strain SWE1 (second series), hits give low values",1.01
same,normalized growth,[8],1.04
same,normalized growth,[9],0.997
same,normalized growth,"S. cerevisiae deletion strains, locus YKL009W, strain mrt4, hits give low values",1.03
same,normalized growth,"S. cerevisiae deletion strains, locus YKL068W, hits give low values",1
same,normalized growth,"S. cerevisiae deletion strains, locus YKL085W, strain MDH1 (second series), hits give low values",1.02
same,normalized growth,"S. cerevisiae deletion strains, locus YKL085W, strain MDH1, hits give low values",1.02
same,normalized growth,[10],1.01
same,normalized growth,"S. cerevisiae deletion strains, locus YKR001C, strain vps1, hits give low values",1.01
same,normalized growth,[11],1.05
same,normalized growth,"S. cerevisiae deletion strains, locus YLR058C, strain SHM2, hits give low values",1.02
same,normalized growth,"S. cerevisiae deletion strains, locus YLR102C, strain apc9, hits give low values",1.01
same,normalized growth,[12],0.993
same,normalized growth,"S. cerevisiae deletion strains, locus YLR268W, strain sec22, hits give low values",0.982
same,normalized growth,"S. cerevisiae deletion strains, locus YLR330W, strain CHS5, hits give low values",1.01
same,normalized growth,"S. cerevisiae deletion strains, locus YLR342W, strain FKS1 (second series), hits give low values",1.09
same,normalized growth,"S. cerevisiae deletion strains, locus YLR371W, strain rom2, hits give low values",1.01
same,normalized growth,"S. cerevisiae deletion strains, locus YLR418C, strain cdc73, hits give low values",0.977
same,normalized growth,"S. cerevisiae deletion strains, locus YML016C, strain PPZ1, hits give low values",1
same,normalized growth,"S. cerevisiae deletion strains, locus YML032C, strain rad52, hits give low values",1.03
same,normalized growth,"S. cerevisiae deletion strains, locus YML124C, strain tub3, hits give low values",1.01
same,normalized growth,"S. cerevisiae deletion strains, locus YMR078C, strain ctf18, hits give low values",1.02
same,normalized growth,"S. cerevisiae deletion strains, locus YMR223W, strain ubp8, hits give low values",1.03
same,normalized growth,[13],0.999
same,normalized growth,"S. cerevisiae deletion strains, locus YMR307W, strain GAS1, hits give low values",1.03
same,normalized growth,"S. cerevisiae deletion strains, locus YNL067W, strain RPL9B, hits give low values",0.99
same,normalized growth,[14],0.985
same,normalized growth,[15],0.994
same,normalized growth,"S. cerevisiae deletion strains, locus YNL233W, strain BNI4, hits give low values",1.01
same,normalized growth,"S. cerevisiae deletion strains, locus YNL250W, strain rad50, hits give low values",1
same,normalized growth,"S. cerevisiae deletion strains, locus YNL271C, strain bni1, hits give low values",1.01
same,normalized growth,"S. cerevisiae deletion strains, locus YNL298W, strain CLA4, hits give low values",1
same,normalized growth,"S. cerevisiae deletion strains, locus YNL307C, strain MCK1, hits give low values",1.02
same,normalized growth,[16],0.996
same,normalized growth,"S. cerevisiae deletion strains, locus YNR052C, strain pop2, hits give low values",1.02
same,normalized growth,[17],1.01
same,normalized growth,"S. cerevisiae deletion strains, locus YOL012C, strain htz1",0.868
same,normalized growth,"S. cerevisiae deletion strains, locus YOL147C, strain pex11, hits give low values",1.01
same,normalized growth,"S. cerevisiae deletion strains, locus YOR061W, strain CKA2, hits give low values",1.01
same,normalized growth,"S. cerevisiae deletion strains, locus YOR069W, strain VPS5, hits give low values",1.01
same,normalized growth,"S. cerevisiae deletion strains, locus YOR136W, strain idh2, hits give low values",1.02
same,normalized growth,"S. cerevisiae deletion strains, locus YOR144C, strain elg1, hits give low values",1
same,normalized growth,"S. cerevisiae deletion strains, locus YOR184W, strain ser1, hits give low values",1.04
same,normalized growth,"S. cerevisiae deletion strains, locus YOR316C, strain cot1, hits give low values",1.01
same,normalized growth,[18],0.969
same,normalized growth,[19],1
same,normalized growth,"S. cerevisiae deletion strains, locus YPR119W, strain clb2, hits give low values",1
same,normalized growth,"S. cerevisiae deletion strains, locus YPR141C, strain kar3, hits give low values",1
same,normalized growth,"S. cerevisiae deletion strains, locus YPR163C, strain tif3, hits give low values",1.01
same,normalized growth,"S. cerevisiae deletion strains, locus YPR167C, strain met16, hits give low values",1.01
same,normalized growth,"S. cerevisiae deletion strains, strain wtn01, hits give low values",1
same,normalized growth,[20],1.01
CCOC(=O)c1cnc2n(c1=O)CCS2,normalized growth,[1],1.02
same,normalized growth,[2],0.997
same,normalized growth,[3],1.05
same,normalized growth,[4],0.965
same,normalized growth,[5],1.04
same,normalized growth,[6],1.04
same,normalized growth,[7],1.1
same,normalized growth,"S. cerevisiae deletion strains, locus YHR087W, strain rtc3, hits give low values",1.02
same,normalized growth,[8],0.999
same,normalized growth,[9],1.01
same,normalized growth,[10],0.996
same,normalized growth,[11],0.99
same,normalized growth,"S. cerevisiae deletion strains, locus YLR058C, strain SHM2 (second series), hits give low values",0.995
same,normalized growth,"S. cerevisiae deletion strains, locus YLR085C, strain ARP6, hits give low values",1.06
same,normalized growth,[12],0.996
same,normalized growth,"S. cerevisiae deletion strains, locus YML094W, strain GIM5, hits give low values",1.13 [resistant] (active)
same,normalized growth,"S. cerevisiae deletion strains, locus YMR219W, strain ESC1, hits give low values",0.999
same,normalized growth,[13],1
same,normalized growth,[14],0.997
same,normalized growth,[15],1.02
same,normalized growth,"S. cerevisiae deletion strains, locus YNL298W, strain CLA4 (second series), hits give low values",1.03
same,normalized growth,[16],1.01
same,normalized growth,"S. cerevisiae deletion strains, locus YNR030W, strain Alg12, hits give low values",1.08
same,normalized growth,[17],1.07
same,normalized growth,[18],0.987
same,normalized growth,[19],1.01
same,normalized growth,"S. cerevisiae deletion strains, locus YPR135W, strain CTF4, hits give low values",1.12
same,normalized growth,[20],0.975
